Among the test systems are K-562 leukemia; MALME-3M melanoma; MDA-MB-231 breast; RXF 393 renal; SF-268 CNS; SF-295 CNS; SF-539 CNS; UACC-257 melanoma; M14 melanoma; HCT-15 colon; HT29 colon; SNB-75 CNS; SNB-19 CNS; U251 CNS; SK-MEL-5 melanoma; UACC-62 melanoma; SK-MEL-28 melanoma; SK-MEL-2 melanoma; LOX IMVI melanoma; PC-3 prostate.
Test in all cases: NCI-60 one-dose screen, 48 h (100 = growth as untreated, 0 = no growth, -100 = all killed)
What all share (details): 10 µM unless noted

The results in this text go back to PubChem BioAssay (NCI).

Each structure is given as a SMILES string. About 83,000 compounds went through this panel and 20% of them were active in at least one assay; those are over-represented in the sample as a whole.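 Each cell line was grown in a 96-well plate and treated with one concentration of compound for 48 hours. Values below 10 were considered active.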 A number with no mark means an inactive call. Active and inactive are the calls of the source.

In the case of `COc1ccc(-c2nn(-c3ccccc3)cc2/C=C2\SC(=S)N(CCc3ccc(O)cc3)C2=O)cc1`, the growth with K-562 leukemia is 66%; in the experiment with MALME-3M melanoma it was 85.1%; in the experiment on MDA-MB-231 breast it was 75.4%; with RXF 393 renal it was 92.5%; in the experiment with SF-268 CNS it was 81.4%; with SF-295 CNS it was 80.2%. The growth in the experiment with SF-539 CNS was 87.2%; in the experiment with UACC-257 melanoma it was 93.7%; in the experiment with M14 melanoma, 91.3%; with HCT-15 colon, 77.7%; in the experiment with HT29 colon it was 101%; with SNB-75 CNS, 81%. Besides, the growth is 93.6% with SNB-19 CNS; 90.5% in the experiment with U251 CNS; 88.1% with SK-MEL-5 melanoma; 60.3% in the experiment on UACC-62 melanoma; 98.6% in the experiment with SK-MEL-28 melanoma; 95% in the experiment on SK-MEL-2 melanoma.

As to `Nc1ncc(-c2cnn(C3CCNCC3)c2)cc1-c1nc2cc(Cl)ccc2o1`, the growth was -100% (active) in the experiment on K-562 leukemia; -92.5% (active) in the experiment with MALME-3M melanoma; -91.7% (active) in the experiment with MDA-MB-231 breast; -96.4% (active) with RXF 393 renal; -83.4% (active) in the experiment with SF-268 CNS; -78.7% (active) in the experiment on SF-295 CNS. The growth was -100% (active) in the experiment with SF-539 CNS; -93.3% (active) in the experiment with UACC-257 melanoma; -100% (active) in the experiment on M14 melanoma; -84.9% (active) in the experiment with HCT-15 colon; -100% (active) in the experiment on HT29 colon; -97.9% (active) in the experiment with SNB-75 CNS. In addition, the growth with SNB-19 CNS is -91.1% (active); in the experiment on U251 CNS, -100% (active); in the experiment with UACC-62 melanoma, -100% (active); with LOX IMVI melanoma, -96.9% (active); with SK-MEL-28 melanoma, -100% (active); in the experiment on SK-MEL-2 melanoma, -90.8% (active).

For the molecule `CCN(CC)c1ccc(CN(CC(=O)c2ccc(Cl)c(Cl)c2)Cc2ccccc2)cc1`, the growth was 103% in the experiment on K-562 leukemia; 108% with MALME-3M melanoma; 99.9% in the experiment with MDA-MB-231 breast; 89.9% in the experiment on RXF 393 renal; 102% with SF-268 CNS; 107% with SF-295 CNS. In addition, the growth was 108% in the experiment on SF-539 CNS; 112% with UACC-257 melanoma; 103% with M14 melanoma; 99.8% in the experiment on HCT-15 colon; 105% with HT29 colon; 93% in the experiment with SNB-75 CNS. Moreover, the growth with U251 CNS is 103%; in the experiment on PC-3 prostate it was 83%; with SK-MEL-5 melanoma, 97.9%; with UACC-62 melanoma, 90.9%; in the experiment on LOX IMVI melanoma, 94.3%; in the experiment with SK-MEL-28 melanoma, 110%. For the same molecule, in the experiment with SK-MEL-2 melanoma, the growth is 96.9%.

With `O=C(Nc1ncc([N+](=O)[O-])s1)c1cccc([N+](=O)[O-])c1`, the growth was 23.3% with K-562 leukemia; 40.3% in the experiment on MALME-3M melanoma; 62.3% with MDA-MB-231 breast; 25.1% with RXF 393 renal; 64.2% in the experiment with SF-268 CNS; 23.3% with SF-295 CNS. Besides, the growth in the experiment on SF-539 CNS is 28.4%; with UACC-257 melanoma it was 58.6%; in the experiment with M14 melanoma it was 44%; in the experiment on HCT-15 colon, 47.8%; in the experiment on HT29 colon, 51.4%; in the experiment on SNB-75 CNS it was 30.3%. Further, the growth in the experiment with SNB-19 CNS is 32.8%; with U251 CNS, 52%; in the experiment with SK-MEL-5 melanoma it was -14.2% (active); in the experiment with UACC-62 melanoma, 9.35% (active); in the experiment on SK-MEL-28 melanoma it was 56.8%; in the experiment on SK-MEL-2 melanoma, 16.9%.

Turning to `C=C(C[C@](O)(C(=O)/C=C/c1ccc(Cl)cc1)C(=O)OC)c1ccccc1`, the growth in the experiment with K-562 leukemia was 50.7%; in the experiment on MALME-3M melanoma, 95.7%; with MDA-MB-231 breast it was 71%; in the experiment on RXF 393 renal, 52.5%; in the experiment on SF-268 CNS, 87.4%; in the experiment with SF-295 CNS, 98.9%. In addition, the growth in the experiment with SF-539 CNS is 75.8%; with UACC-257 melanoma, 91.7%; in the experiment with M14 melanoma, 84.1%; in the experiment on HCT-15 colon, 3.71% (active); with HT29 colon it was 16.4%; with SNB-75 CNS, 75.7%. Also, the growth was 28.6% in the experiment with U251 CNS; 65.4% in the experiment on PC-3 prostate; 76% with SK-MEL-5 melanoma; 53.8% with UACC-62 melanoma; -72.4% (active) in the experiment on LOX IMVI melanoma; 95.4% in the experiment on SK-MEL-28 melanoma. In the experiment on SK-MEL-2 melanoma, the growth is 102%.

For the molecule `O=C1OCC/C1=C\OCCCO/C=C1\CCOC1=O`, the growth is 107% in the experiment on K-562 leukemia; 95.2% in the experiment on MALME-3M melanoma; 107% in the experiment on MDA-MB-231 breast; 117% in the experiment with RXF 393 renal; 109% in the experiment on SF-268 CNS; 106% with SF-295 CNS. Besides, the growth was 105% with SF-539 CNS; 106% with UACC-257 melanoma; 110% with M14 melanoma; 98.1% in the experiment with HCT-15 colon; 105% in the experiment on HT29 colon; 97.1% with SNB-75 CNS. The growth with SNB-19 CNS is 104%; with U251 CNS, 99.6%; in the experiment on SK-MEL-5 melanoma, 105%; with UACC-62 melanoma, 91%; with LOX IMVI melanoma, 98.8%; in the experiment on SK-MEL-28 melanoma, 125%. Further, the growth in the experiment on SK-MEL-2 melanoma was 104%.

Consider `COc1ccc(C2=NN(C(C)=O)C(c3cc(OC)c(OC)c(OC)c3)C2)cc1` (centres undefined), for which the growth is 75.4% with K-562 leukemia; 120% with MALME-3M melanoma; 109% in the experiment with MDA-MB-231 breast; 111% in the experiment on RXF 393 renal; 94.4% in the experiment on SF-268 CNS; 95.4% in the experiment on SF-295 CNS. For the same molecule, the growth with SF-539 CNS was 91.5%; in the experiment with UACC-257 melanoma it was 113%; with M14 melanoma, 98.3%; with HCT-15 colon, 84.6%; in the experiment on HT29 colon, 103%; in the experiment with SNB-75 CNS it was 96.6%. Further, the growth was 90.7% with SNB-19 CNS; 105% with U251 CNS; 92.6% in the experiment on SK-MEL-5 melanoma; 101% with UACC-62 melanoma; 129% in the experiment with SK-MEL-28 melanoma; 99% in the experiment on SK-MEL-2 melanoma.

For the molecule `CC(=O)n1c2ccccc2c2ccccc21`, the growth was 111% with K-562 leukemia; 126% in the experiment on MALME-3M melanoma; 126% in the experiment with MDA-MB-231 breast; 144% in the experiment with RXF 393 renal; 115% in the experiment on SF-268 CNS; 96.7% in the experiment on SF-295 CNS. Also, the growth in the experiment on SF-539 CNS was 107%; in the experiment with UACC-257 melanoma, 123%; in the experiment with M14 melanoma it was 103%; in the experiment on HCT-15 colon, 112%; in the experiment with HT29 colon, 105%; with SNB-75 CNS, 97.6%. Further, the growth with SNB-19 CNS was 113%; with U251 CNS it was 104%; in the experiment with SK-MEL-5 melanoma, 108%; in the experiment on UACC-62 melanoma it was 114%; with SK-MEL-28 melanoma it was 107%; in the experiment with SK-MEL-2 melanoma it was 123%.

In the case of `CCN1C[C@@H](C)n2c(c(O)c3c(=O)n(Cc4ccc(F)c(Cl)c4)nc(C(=O)NC)c32)C1=O`, the growth in the experiment on K-562 leukemia was 42%; in the experiment with MALME-3M melanoma, 5.1% (active); in the experiment with MDA-MB-231 breast it was 50.7%; with RXF 393 renal, 2.79% (active); in the experiment on SF-268 CNS it was 23.2%; in the experiment on SF-295 CNS, 0.0694% (active). Further, the growth in the experiment on SF-539 CNS was 3.53% (active); in the experiment with UACC-257 melanoma it was 3.7% (active); in the experiment with M14 melanoma, 30.4%; with HCT-15 colon, 6.16% (active); in the experiment on HT29 colon, 106%; in the experiment with SNB-75 CNS, 20.2%. The growth with SNB-19 CNS was 12%; in the experiment on PC-3 prostate, 69.4%; in the experiment on SK-MEL-5 melanoma, 15.1%; in the experiment on UACC-62 melanoma, -4.84% (active); in the experiment with SK-MEL-28 melanoma it was 28.9%.
